# Values joined by “and” are separate entries in the source; they are usually repeats but may differ in a detail not shown here. Equal values may be shown once. Results filed as inconclusive are left out. For some of these results: Measured potencies and affinities stand elsewhere. Active and inactive are the calls of the source.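 How the source made its calls, unless noted: active means normalized viability below 100% at a tested concentration; inactive means the rest.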
# Experiments:
# [1] = P. berghei load reduction in hepatocytes – cell-based, HepG2, luciferase luminescence, HepG2 viability, primary screen (AID 624349; in the data active means parasite load remaining mostly below about 12%, no sharp cut-off; inactive means mostly above about 10%;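 further: 100% = mean of DMSO negative control wells on the same plate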); details: P. berghei liver stage in HepG2, luciferase luminescence, concentration not given here; parasite load remaining: stronger effect = lower value; viability: measured here: HepG2 viability without parasites
# [2] = EMT-state selective cytotoxicity in co-culture – imaging, PC-3E GFP, TEM4-18 mCherry, primary screen (AID 1345086;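 active means compounds killing one labelled cell type while sparing the other, by normalised counts and ratio limits, not self-fluorescent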;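 on all read-outs here: cells exposed to compound for 72 h before imaging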;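 on red/green cell ratio (normalised): normalised mesenchymal count divided by normalised epithelial count so high means epithelial killing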); details: PC-3E GFP / TEM4-18 mCherry co-culture, imaging cell counts, at 1 µM; for red/green cell ratio (normalised): actives lie on both sides, counts scaled to control wells, 1 = unselective
# [3] = viability loss in pontine glioma line – cell-based, SU-DIPG-XVII, MIPE5.0, CellTiter-Glo, qHTS, dose response (AID 1347060; cut-off not given, nearly all actives have AC50 up to about 26 µM;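 on AC50: cells exposed to compound for 48 hours before viability readout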); details: CellTiter-Glo ATP luminescence
# [4] = viability loss in pontine glioma line – cell-based, JHH-DIPG-1, MIPE4.0, CellTiter-Glo, qHTS, dose response (AID 1347062; cut-off not given, nearly all actives have AC50 up to about 27 µM); details: JHH-DIPG-1 viability, CellTiter-Glo ATP luminescence
# [5] = viability loss in pontine glioma line – cell-based, SU-DIPG-XXV, MIPE5.0, CellTiter-Glo, qHTS, dose response (AID 1347065; cut-off not given, nearly all actives have AC50 up to about 26 µM;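 further: cells exposed to compound for 48 hours before ATP readout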); details: CellTiter-Glo ATP luminescence
# [6] = growth inhibition of DIPG cells – cell-based, MIPE4.0 library, CellTiter-Glo luminescence, qHTS (AID 1347066; cut-off not given, nearly all actives have AC50 up to about 30 µM;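 further: cells exposed to compound for 48 hours before readout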); details: SU-DIPG-VI viability, CellTiter-Glo ATP luminescence
# [7] = JHH-DIPG-1 glioma cell viability, MIPE5.0 library, CellTiter-Glo luminescence, qHTS (AID 1347067; cut-off not given, nearly all actives have AC50 up to about 26 µM;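 further: cells exposed to compound for 48 hours before readout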); details: JHH-DIPG-1 glioma viability, CellTiter-Glo ATP luminescence
# [8] = growth inhibition of DIPG cells – cell-based, MIPE5.0 library, qHTS (AID 1347068; cut-off not given, nearly all actives have IC50 up to about 30 µM); details: SU-DIPG-XXV viability
# [9] = viability loss with induced miR-34 in A549 – imaging, A549 dox-inducible miR-34, nuclei and caspase counts, primary screen (AID 1347080;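 active means compounds whose cell count with miR-34 switched on is under 0.7 times the count with it off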); details: A549 miR-34 inducible, Hoechst nuclei count, 48 h
# [10] = drug combination growth inhibition, ovarian cancer – cell-based, oncology-focused library, rucaparib conditional, profiling panel (AID 1508598); details: patient-derived ovarian cancer cells, CellTiter-Glo viability, 144 h, stronger effect = lower value
# [11] = target: NAD(+) hydrolase SARM1 (Homo sapiens) (UniProt Q6SZW1); assay: blocking NAD cleavage by SARM1 SAM-TIR – cell lysate, NAD-Glo luminescence (AID 1508614;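 active means compound whose remaining NAD level is above about 45 nM, limit read from the data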); details: SAM-TIR HEK293T lysate NADase, at 1 µM, stronger effect = higher value
# Sequence of NAD(+) hydrolase SARM1 (Homo sapiens) (Q6SZW1 whole entry, looked up, the tested form may be a part): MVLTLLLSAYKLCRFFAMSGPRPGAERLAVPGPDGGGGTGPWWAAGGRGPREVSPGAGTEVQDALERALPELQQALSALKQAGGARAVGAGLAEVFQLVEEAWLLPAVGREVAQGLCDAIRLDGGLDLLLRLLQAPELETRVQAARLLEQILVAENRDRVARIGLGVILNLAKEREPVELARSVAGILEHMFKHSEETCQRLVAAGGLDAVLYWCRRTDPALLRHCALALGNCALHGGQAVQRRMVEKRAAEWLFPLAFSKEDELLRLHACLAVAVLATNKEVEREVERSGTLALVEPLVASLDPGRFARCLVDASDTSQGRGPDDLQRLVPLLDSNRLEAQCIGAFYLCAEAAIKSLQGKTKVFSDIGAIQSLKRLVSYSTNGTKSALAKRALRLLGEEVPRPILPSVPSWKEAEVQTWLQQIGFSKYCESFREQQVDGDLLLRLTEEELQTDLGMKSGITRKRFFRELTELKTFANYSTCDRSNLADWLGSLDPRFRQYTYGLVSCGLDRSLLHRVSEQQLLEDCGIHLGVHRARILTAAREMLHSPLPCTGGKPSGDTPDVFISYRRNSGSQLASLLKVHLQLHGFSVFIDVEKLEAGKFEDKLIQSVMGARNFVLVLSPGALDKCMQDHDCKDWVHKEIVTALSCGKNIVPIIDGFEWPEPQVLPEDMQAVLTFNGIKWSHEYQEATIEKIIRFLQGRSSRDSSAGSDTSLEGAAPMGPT
# [12] = target: Mitogen-activated protein kinase 7 (Homo sapiens) (UniProt Q13164); assay: Gal4-ERK5 driven luciferase induction – cell-based, HTS, primary screen (AID 1508626;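 active means luciferase signal above three times the same-plate solvent-only control wells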;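 further: luciferase driven by Gal4-ERK5 fusion binding five Gal4 sites before minimal TATA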); details: HeLa Gal4-ERK5 transactivation, 18 h, at 5 µM, stronger effect = higher value
# Sequence of Mitogen-activated protein kinase 7 (Homo sapiens) (Q13164 whole entry, looked up, the tested form may be a part): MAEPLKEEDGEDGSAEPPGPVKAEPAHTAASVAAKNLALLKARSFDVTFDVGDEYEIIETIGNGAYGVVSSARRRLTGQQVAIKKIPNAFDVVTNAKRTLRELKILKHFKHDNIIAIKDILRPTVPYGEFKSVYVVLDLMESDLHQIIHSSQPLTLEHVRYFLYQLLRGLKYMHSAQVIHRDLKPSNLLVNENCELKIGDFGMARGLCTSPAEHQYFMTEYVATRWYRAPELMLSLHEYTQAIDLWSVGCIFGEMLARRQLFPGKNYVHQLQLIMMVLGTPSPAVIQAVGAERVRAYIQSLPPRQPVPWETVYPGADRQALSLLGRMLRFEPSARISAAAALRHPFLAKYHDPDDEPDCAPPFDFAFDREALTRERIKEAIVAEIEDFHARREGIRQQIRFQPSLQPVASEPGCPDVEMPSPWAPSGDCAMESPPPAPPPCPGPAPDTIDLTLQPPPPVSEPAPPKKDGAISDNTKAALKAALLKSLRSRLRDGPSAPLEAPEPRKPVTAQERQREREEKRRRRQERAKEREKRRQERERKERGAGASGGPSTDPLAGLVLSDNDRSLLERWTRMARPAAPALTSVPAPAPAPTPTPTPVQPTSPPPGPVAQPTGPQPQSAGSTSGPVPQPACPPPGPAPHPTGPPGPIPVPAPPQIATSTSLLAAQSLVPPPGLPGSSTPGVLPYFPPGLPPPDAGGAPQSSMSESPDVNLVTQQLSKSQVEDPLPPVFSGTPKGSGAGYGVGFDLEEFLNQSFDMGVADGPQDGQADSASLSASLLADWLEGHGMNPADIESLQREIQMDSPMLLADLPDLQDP
# [13] = viability loss in pontine glioma line – cell-based, SU-DIPG-IV, MIPE4.0, CellTiter-Glo, qHTS, dose response (AID 1347063; cut-off not given, nearly all actives have AC50 up to about 30 µM;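 further: compound exposure lasted 48 hours before the viability readout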); details: CellTiter-Glo ATP luminescence
# [14] = viability loss in pontine glioma line – cell-based, SU-DIPG-XIII, MIPE5.0, CellTiter-Glo, qHTS, dose response (AID 1347064; cut-off not given, nearly all actives have AC50 up to about 23 µM); details: CellTiter-Glo ATP luminescence
# [15] = blockers of polyQ-driven CASP3 activation – cell-based (AID 1583); details: polyglutamine-induced caspase-3 activation, cell assay; stronger effect = higher value;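 tested at 10 µM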
# [16] = yeast 75Q aggregation reduction – 75Q-TubU reporter (AID 1593); details: Yeast 75Q polyglutamine aggregation reporter
# [17] = restoration of touch response, mutant HTT neurons – whole organism, C. elegans mechanosensory neurons, N-terminal huntingtin (AID 1599); details: C. elegans polyQ-huntingtin mechanosensory neurons, stronger effect = higher value
# [18] = blockers of cytochrome c efflux from mitochondria – biochemical, purified mitochondria (AID 1603); details: stronger effect = lower value;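 further: mouse liver mitochondria challenged with calcium chloride; signal normalized to the plate average as 100%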
# [19] = polyglutamine aggregate formation blockers (AID 1604); details: polyglutamine-induced protein aggregation inhibition assay; stronger effect = higher value; tested at 2.5 µM
# [20] = glutamate transport activators, MN-1 cells, MN-1 cell line (AID 1612); details: MN-1 motor neuron cells, stronger effect = higher value;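 further: tested at 1 µM final; 0% = mean of DMSO vehicle wells on each plate; positive means more glutamate uptake than control and negative means less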
# [21] = GFP-Q80 aggregate reduction, neuronal-like cells, cell-based, NGF-treated PC12, GFPQ80 (AID 1614); details: PC12 NGF-treated GFP-polyQ80 inclusion reduction;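 further: lower means fewer inclusions and 0 means no inclusions at all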
# [22] = 75Q-TubH aggregate inhibition, S. cerevisiae, yeast (AID 1616); details: S. cerevisiae 75Q-TubH polyglutamine aggregation suppression; stronger effect = higher value
# [23] = MELAS cybrid and Rieske KO viability enhancers – cell-based, MELAS cybrids, Rieske KO mouse fibroblasts, CellTiter-Glo, primary screen (AID 1508586;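 active means mean z-score across replicates of 1.96 or higher in either the MELAS or the Rieske mutant cell line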;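 further: z relative to plate mean and SD of compound and empty wells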); details: low glucose
# [24] = measured here: epithelial PC-3E GFP cell survival
# [25] = measured here: mesenchymal TEM4-18 mCherry cell survival
# [26] = stronger effect = lower value, cell number ratio, induced over uninduced
# [27] = measured here: relative caspase fold change +Dox/-Dox
# [28] = measured here: total cells with miR-34 induction, stronger effect = lower value
# [29] = measured here: total cells without miR-34 induction
smiles,measurement,setting,value
Nc1nc(F)nc2c1ncn2[C@@H]1O[C@H](COP(=O)(O)O)[C@@H](O)[C@@H]1O,parasite load remaining,[1],22.2% (inactive)
same,viability,[1],105%
same,red/green cell ratio (normalised),[2],1.06 (inactive)
same,normalised cell number,[2]; [24],0.86
same,normalised cell number,[2]; [25],0.92
same,AC50,[3],18.6 µM (active)
same,outcome,[4],inactive
same,outcome,[5],inactive
same,outcome,[6],inactive
same,outcome,[7],inactive
same,outcome,[8],inactive
same,fold change,[9]; [26],1.07 (inactive)
same,fold change,[9]; [27],1.01
same,cell count,[9]; [28],1570
same,cell count,[9]; [29],1470
same,viability,"[10]; at 0.000305 µM, OCI-C5x cells, with rucaparib 10 µM, 100% = cells with rucaparib alone",107% (inactive)
same,viability,"[10]; at 0.000305 µM, OCI-C5x cells, without rucaparib",110% (inactive)
same,viability,"[10]; at 0.000305 µM, OCI-P5x cells, with rucaparib 20 µM, 100% = cells with rucaparib alone",111% (inactive)
same,viability,"[10]; at 0.000305 µM, OCI-P5x cells, without rucaparib",109% (inactive)
same,viability,"[10]; at 0.00122 µM, OCI-C5x cells, with rucaparib 10 µM, 100% = cells with rucaparib alone",107% (inactive)
same,viability,"[10]; at 0.00122 µM, OCI-C5x cells, without rucaparib",109% (inactive)
same,viability,"[10]; at 0.00122 µM, OCI-P5x cells, with rucaparib 20 µM, 100% = cells with rucaparib alone",106% (inactive)
same,viability,"[10]; at 0.00122 µM, OCI-P5x cells, without rucaparib",109% (inactive)
same,viability,"[10]; at 0.00488 µM, OCI-C5x cells, with rucaparib 10 µM, 100% = cells with rucaparib alone",105% (inactive)
same,viability,"[10]; at 0.00488 µM, OCI-C5x cells, without rucaparib",111% (inactive)
same,viability,"[10]; at 0.00488 µM, OCI-P5x cells, with rucaparib 20 µM, 100% = cells with rucaparib alone",107% (inactive)
same,viability,"[10]; at 0.00488 µM, OCI-P5x cells, without rucaparib",110% (inactive)
same,viability,"[10]; at 0.0195 µM, OCI-C5x cells, with rucaparib 10 µM, 100% = cells with rucaparib alone",97% (active)
same,viability,"[10]; at 0.0195 µM, OCI-C5x cells, without rucaparib",111% (inactive)
same,viability,"[10]; at 0.0195 µM, OCI-P5x cells, with rucaparib 20 µM, 100% = cells with rucaparib alone",109% (inactive)
same,viability,"[10]; at 0.0195 µM, OCI-P5x cells, without rucaparib",108% (inactive)
same,viability,"[10]; at 0.0781 µM, OCI-C5x cells, with rucaparib 10 µM, 100% = cells with rucaparib alone",101% (inactive)
same,viability,"[10]; at 0.0781 µM, OCI-C5x cells, without rucaparib",112% (inactive)
same,viability,"[10]; at 0.0781 µM, OCI-P5x cells, with rucaparib 20 µM, 100% = cells with rucaparib alone",109% (inactive)
same,viability,"[10]; at 0.0781 µM, OCI-P5x cells, without rucaparib",110% (inactive)
same,viability,"[10]; at 0.313 µM, OCI-C5x cells, with rucaparib 10 µM, 100% = cells with rucaparib alone",87.1% (active)
same,viability,"[10]; at 0.313 µM, OCI-C5x cells, without rucaparib",98.3% (active)
same,viability,"[10]; at 0.313 µM, OCI-P5x cells, with rucaparib 20 µM, 100% = cells with rucaparib alone",106% (inactive)
same,viability,"[10]; at 0.313 µM, OCI-P5x cells, without rucaparib",107% (inactive)
same,viability,"[10]; at 1.25 µM, OCI-C5x cells, with rucaparib 10 µM, 100% = cells with rucaparib alone",82.9% (active)
same,viability,"[10]; at 1.25 µM, OCI-C5x cells, without rucaparib",78% (active)
same,viability,"[10]; at 1.25 µM, OCI-P5x cells, with rucaparib 20 µM, 100% = cells with rucaparib alone",114% (inactive)
same,viability,"[10]; at 1.25 µM, OCI-P5x cells, without rucaparib",111% (inactive)
same,viability,"[10]; at 5 µM, OCI-C5x cells, with rucaparib 10 µM, 100% = cells with rucaparib alone",58.5% (active)
same,viability,"[10]; at 5 µM, OCI-C5x cells, without rucaparib",59.8% (active)
same,viability,"[10]; at 5 µM, OCI-P5x cells, with rucaparib 20 µM, 100% = cells with rucaparib alone",106% (inactive)
same,viability,"[10]; at 5 µM, OCI-P5x cells, without rucaparib",78.1% (active)
same,remaining NAD,[11],10 nM (inactive)
same,luciferase signal,[12],52 AU (inactive)
CC(C)C(C)/C=C/C(C)C1CCC2C3=CC=C4CC(O)CCC4(C)C3CCC21C (stereo not drawn),red/green cell ratio (normalised),[2],0.85 (inactive)
same,normalised cell number,[2]; [24],1
same,normalised cell number,[2]; [25],0.85
same,outcome,[3],inactive
same,outcome,[4],inactive
same,outcome,[13],inactive
same,outcome,[14],inactive
same,outcome,[5],inactive
same,outcome,[6],inactive
same,outcome,[7],inactive
same,outcome,[8],inactive
Clc1ccc(CCC(Cn2ccnc2)Sc2c(Cl)cccc2Cl)cc1 (stereo not drawn),red/green cell ratio (normalised),[2],0.84 (inactive)
same,normalised cell number,[2]; [24],1.26
same,normalised cell number,[2]; [25],1.06
same,outcome,[5],inactive
same,outcome,[7],inactive
same,remaining NAD,[11],10 nM (inactive)
COc1ccc(C2Sc3ccccc3N(CCN(C)C)C(=O)C2OC(C)=O)cc1 (stereo not drawn),inhibition,[15],5.24%
same,score,[16],1.09
same,rescue above control,[17],-7.88
same,cytochrome c release ratio,[18],1.1
same,inhibition of aggregation,[19],45.9%
same,glutamate uptake change,[20],4.81%
same,inclusion score,[21],2
same,aggregation suppression score,[22],0.716
same,parasite load remaining,[1],163% (inactive) and 58.1% (inactive)
same,viability,[1],88.6% and 96.1%
same,red/green cell ratio (normalised),[2],1.25 (inactive)
same,normalised cell number,[2]; [24],0.98
same,normalised cell number,[2]; [25],1.22
same,outcome,[4],inactive
same,outcome,[13],inactive
same,outcome,[6],inactive
same,fold change,[9]; [26],0.937 (inactive) and 0.887 (inactive)
same,fold change,[9]; [27],0.646 and 4.46
same,cell count,[9]; [28],7800 and 11500
same,cell count,[9]; [29],8320 and 13000
same,z-score,"[23]; MELAS cybrid survival, CellTiter-Glo 48 h, stronger effect = higher value",-0.332 (inactive)
same,z-score,"[23]; Rieske KO mouse fibroblast survival, CellTiter-Glo 72 h",-0.2

# — PubChem BioAssay
